Reference: PubChem BioAssay AID739 (SRMLSC, 2007)
Hit rate of the full screen: of about 98,000 compounds, about 880 (0.9%) were called active. Rule as the data show it: active = inhibition above about 30%; inactive = the rest. This excerpt belongs to a sample that is enriched for actives.

Assay: phenotypic screen on post-Golgi transport, primary screen (AID 739);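 also: yeast cells grown in 1536-well plates; yeast grown about 18 h at 30C before absorbance read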
Conditions: post-Golgi transport phenotypic cell assay; at 10 µM; hits give high values

inhibition, active:
Cc1ccc(OCC(O)CN2CCN(CC(O)COc3ccc(C)cc3Cl)CC2)c(Cl)c1 (configuration not stated) 67.9%
CCOc1ccccc1Oc1cn[nH]c1-c1ccc(OC)cc1O 80.9%
O=C(CC(O)(C(F)(F)F)C(F)(F)F)Nc1ccc(Cl)c(Cl)c1 105%
COc1ccc(Br)cc1S(=O)(=O)N1CCN=C1C 31.5%
CSc1ncccc1C(=O)OCC(=O)N1CCOCC1 31.5%
O=C(Nc1nnc(-c2ccc(Cl)cc2)o1)c1ccccc1Br 78.2%
O=S(=O)(c1cnccc1N1CCN(/N=C/c2ccc(Br)cc2)CC1)N1CCCCC1 49.6%
CCOc1ccc(-c2cn(S(=O)(=O)c3cccc4nsnc34)nc2N)cc1 46.9%
O=C1C=C(c2ccc(Cl)cc2)C(=O)N1Nc1ccccc1 106%
CCOC(=O)c1cc2cc(C)ccc2[nH]1 39.6%
CN(Cc1nc2ccccc2c(=O)[nH]1)Cc1cc(=O)oc2ccc3ccccc3c12 39.3%
Cc1ccc(NC(=O)COc2ccc(-n3ccnc3)cc2)cc1Cl 48.8%
CCOC(=O)/C(=C\c1ccc([N+](=O)[O-])cc1)C(=O)c1cc(C(C)=O)c(Nc2ccccc2)s1 64.9%

inhibition, inactive:
Cn1c(-c2sc3cc(C(F)(F)F)cnc3c2-c2ccccc2)n[nH]c1=S -3.98%
Cc1cccc(C(=O)Nc2ccccc2-c2nnn(CC(=O)Nc3ccc4c(c3)OCCO4)n2)c1 -5.17%
CCC(=O)c1ccc(OCC(O)CN2CC(C)OC(C)C2)cc1 (configuration not stated) 2.21%
O=C(CCC(=O)OCc1cccc(C(=O)Oc2ccccc2)c1)Nc1cccc2ccccc12 -3.63%
CC12c3ccccc3C(c3ccccc31)C1C(=O)N(Cc3cccnc3)C(=O)C12 (configuration not stated) 2.75%
O=C(Nc1ccc(Cl)cc1)c1ccsn1 8.05%
CCCCN=C1N/C(=C\c2ccco2)C(=O)N1c1ccccc1 1.56%
COc1ccc(CCNS(=O)(=O)c2ccc(Cl)s2)cc1OC -1.32%
Clc1ccc(C2CC(c3cccs3)n3ncnc3N2)cc1Cl (configuration not stated) 1.99%
CCc1nn(-c2cc(Oc3cccc4ccccc34)nc(-c3ccccc3)n2)c(N)c1C#N -15.9%
O=C(CSCc1ccc(Cl)cc1)N1CCCCC1 -4.56%
COc1ccc(-c2csc3nc(-c4ccccc4F)oc(=O)c23)cc1OC 6.4%
O=C(Nc1ccc(Cl)cc1)c1cc2nc(C3CC3)cc(C(F)(F)F)n2n1 12%
COCCn1c(SCc2nc3cc(OC)c(OC)cc3c(=O)[nH]2)nnc1-c1ccncc1 6.95%
Cc1ccc(CCN2CC(C(=O)O)CC2=O)cc1 (configuration not stated) -4.77%
CC(C)c1ccc(NC(=O)CCN2C(=O)c3ccc([N+](=O)[O-])cc3C2=O)cc1 -0.5%
CCn1c2ccccc2c2cc(NC(=S)N3CCOCC3)ccc21 8.17%
O=C(c1cccnc1NCc1ccccc1)N1CCOCC1 -0.34%
CCCC(=O)N(CCc1ccccc1)Cc1nc2ccccc2c(=O)[nH]1 -6.28%
COc1ccc(NC(=O)Nc2ccc3nsnc3c2)cc1 -0.7%
COC(=O)Nc1ncc(CN2CCCCC2)s1 -4.67%
COc1ccc(/C=C2/S/C(=N/N=C3\CC4CCC3(C)C4(C)C)NC2=O)cc1 (configuration not stated) -0.32%
O=C(CSc1nnc(-c2ccccc2)o1)N1CCOCC1 8.7%
c1ccc2c(CSCc3nc4ccccc4[nH]3)cccc2c1 4.1%
Cc1ccc(C(=O)NNC(=O)OC(C)(C)C)c(Cl)c1 -3.13%
CCOC(=O)Nc1sc(C(=O)N(C)C)c(C)c1C(=O)OCC 21.1%
Cn1nc([N+](=O)[O-])nc1Sc1ccc(C(C)(C)C)cc1 0.31%
O=C1c2cccc3cc(Br)cc(c23)C(=O)N1Nc1ccccc1 -2.04%
COc1ccc(-c2cc(C(F)(F)F)nc(NCc3cccnc3)n2)cc1 10.4%
CCOC(=O)N1CCN(c2c(NCCCN3CCCC(C)C3)c(=O)c2=O)CC1 (configuration not stated) 7.09%
Cc1cccc(C(=O)N2CCCN(C(=O)c3cccc(C)c3)CC2)c1 17.7%
CCCCOc1ccc(C(=O)NCc2ccncc2)cc1 2.23%
CCOC(=O)/C(C#N)=C/c1ccc(OCC(=O)Nc2ccccc2)c(OC)c1 6.16%
N#Cc1nc(-c2ccc(OCc3ccccc3)cc2)oc1NCCCN1CCOCC1 5.49%
COc1cccc(-c2nc(S(=O)(=O)c3ccccc3)c(N3CCOCC3)o2)c1 -8.86%
Cc1nnc(NC(=O)Nc2ccc(Cl)c(Cl)c2)s1 5.16%
CC(=O)OCc1cc2cc(C)ccc2[nH]c1=O 5.81%
CCCOn1c(-n2nc(C)cc2C)nc2ccccc2c1=O 2.91%
CCCCCCC(=O)Nc1nc(C)c(-c2csc(Nc3cc(Cl)ccc3OC)n2)s1 -2.77%
COC(=O)c1c(NC(=O)c2cccs2)sc2c1CCCC2 3.23%
COc1ccc(C2CC(c3ccccc3)Nc3ncnn32)cc1 (configuration not stated) 4.34%
Cc1nc(Cl)c2oc3ccccc3c2n1 12.3%
COC(=O)C(NC(=O)c1ccc(OC)cc1)(Nc1ncc(S(=O)(=O)c2ccc([N+](=O)[O-])cc2)s1)C(F)(F)F (configuration not stated) 6.99%
O=C(NCC1CCCO1)c1ccc2ccccc2n1 (configuration not stated) -3.36%
C=CCNC(=O)c1sc(SC)cc1-c1ccc(Cl)cc1 20%
COc1ccc2c(Cl)c(C(=O)NCc3ccco3)sc2c1 -10.7%
CC1=NCCN1S(=O)(=O)c1ccc(Br)c(C)c1 3.83%
O=C(COC(=O)c1ccccc1NC(=O)c1ccco1)Nc1ccc2c(c1)OC(F)(F)O2 -2.04%
COc1cc(/C=N/O)cc(Br)c1OS(=O)(=O)c1ccc(C)cc1 2.99%
